{"source": "PubChem BioAssay", "data": [{"assay": "probe aNOTCH2 binding on compound microarray – biochemical, small-molecule microarray, 635/667 nm fluorescence, primary screen (AID 1121);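 note: score merges feature fluorescence read at 667 nm with its signal to noise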", "details": "higher = more signal", "values": [{"compound": "CC(C)CCN1CCc2nc(COc3ccccc3)c3c(c2C1)CO[C@@H](C)C3", "composite z-score": -0.0797}, {"compound": "O=C(NN=C1C[C@@H](O)[C@@H](O)[C@@H]2[C@@H]3C(=O)N(Cc4ccccc4)C(=O)[C@@H]3CC[C@@H]12)OCc1ccccc1", "composite z-score": -0.129}, {"compound": "CO[C@@H]1COC(=O)[C@@H](C)COC(=O)[C@@H](C)NC(=O)CC=C[C@@H]1C", "composite z-score": -0.208}, {"compound": "CO[C@@H]1COC(=O)CC=C[C@@H](C)[C@@H]2C=C[C@H](O)[C@@H](COC(=O)CC=C[C@H]1C)O2", "composite z-score": -0.166}, {"compound": "COC(=O)[C@@H]1CC[C@H](C)[C@@H](c2ccc(C)cc2)N1C(=O)c1ccc(C=NO[C@H](C)c2cn([C@H](CO)Cc3ccccc3)nn2)cc1", "composite z-score": 0.111}, {"compound": "CCC=CCCC(OC(=O)c1ccc(Br)cc1)C1=CCCCC1=O", "note": "(stereo not drawn)", "composite z-score": -0.102}, {"compound": "CO[C@H]1COC(=O)[C@@H](C)COC(=O)[C@H](COCc2ccccc2)NC(=O)CC=C[C@H]1C", "composite z-score": -0.135}, {"compound": "CCOC(=O)CCN1C(=O)[C@H]2[C@H]3[C@H](O)[C@H](O)CC(=NOCC(C)C)[C@H]3CC[C@H]2C1=O", "composite z-score": -0.14}, {"compound": "C#CCCCON=C1C[C@@H](O)[C@@H](O)[C@@H]2[C@@H]3C(=O)N(CC)C(=O)[C@@H]3CC[C@@H]12", "composite z-score": -0.108}, {"compound": "CON=C1[C@H]2CCn3c(=O)n(-c4ccccc4)c(=O)n3[C@H]2[C@H](O)[C@@H]2O[C@H]12", "composite z-score": -0.121}, {"compound": "CC(C)=CCCC(C)=CCON=C1C[C@@H](O)[C@@H](O)[C@@H]2[C@@H]3C(=O)N(C(C)(C)C)C(=O)[C@@H]3CC[C@@H]12", "composite z-score": -0.0859}, {"compound": "CC(C)(C)N1C(=O)[C@H]2[C@H]3[C@H](O)[C@H](O)CC(=O)[C@@H]3CC[C@H]2C1=O", "composite z-score": 0.0811}, {"compound": "CC(=O)OC[C@H]1O[C@H](CC=NO[C@H](C)c2cn([C@H](CO)Cc3ccccc3)nn2)C=C[C@@H]1OC(C)=O", "composite z-score": -0.0482}, {"compound": "C=Cc1ccc([C@H]2N[C@H](C(=O)O)CC[C@@H]2C)cc1", "composite z-score": -0.155}, {"compound": "O=C(C=Cc1ccc2c(c1)OCO2)c1ccc(F)cc1", "composite z-score": -0.0811}, {"compound": "C[C@@H]1CC[C@H]2C(=O)O[C@@H](Cc3ccccc3)CN2[C@H]1c1ccc(Br)cc1", "composite z-score": -0.106}, {"compound": "C=CC1=C[C@H](O)[C@@H]2O[C@@H]2C12OCCCO2", "composite z-score": -0.0878}, {"compound": "CCN1C(=O)[C@H]2[C@H]3[C@H](O)[C@H](O)CC(=NO[C@@H](C)c4cn([C@H](CO)Cc5ccccc5)nn4)[C@@H]3CC[C@H]2C1=O", "composite z-score": -0.184}, {"compound": "CCOC(=O)[C@H](Cc1ccccc1)NC(=O)CCC1CC(OC(=O)NCc2ccc3c(c2)OCO3)CC2(CCCC(COC(=O)NCCC(C)C)O2)O1", "note": "(stereo partly drawn)", "composite z-score": -0.0707}, {"compound": "O=C1[C@H]2[C@H]3[C@H](O)[C@H](O)CC(=NOC[C@@H](O)COCc4ccco4)[C@H]3CC[C@H]2C(=O)N1C[C@@H]1CCCO1", "composite z-score": -0.208}, {"compound": "CC(C)=NO[C@H](C)c1cn([C@H](CO)Cc2ccccc2)nn1", "composite z-score": -0.123}, {"compound": "O=C1CCCC=C1C(O)CCCCBr", "note": "(stereo not drawn)", "composite z-score": 0.0377}, {"compound": "COC(=O)CC=C[C@@H](C)[C@@H](C=NOC[C@@H](O)[C@H]1O[C@@H]2OC(C)(C)O[C@@H]2[C@H]1O)NS(=O)(=O)c1ccc(C)cc1", "composite z-score": -0.289}, {"compound": "CCOC(=O)[C@H](Cc1ccccc1)NC(=O)CCC1CC(OC(=O)NCCc2ccc(F)cc2)CC2(CCCC(COC(=O)NCc3ccccc3)O2)O1", "note": "(stereo partly drawn)", "composite z-score": -0.124}, {"compound": "COC(=O)CC=C[C@@H](C)[C@@H](C=NOC(C)CN1CCCc2nc(C)c(C)cc21)OC", "note": "(stereo partly drawn)", "composite z-score": -0.176}, {"compound": "O=C1CCCC=C1C(O)CCOC(c1ccccc1)(c1ccccc1)c1ccccc1", "note": "(stereo not drawn)", "composite z-score": -0.169}, {"compound": "C[C@@H]1C=CCC(=O)OC[C@H]2O[C@@H](C=C[C@@H]2O)[C@H](C)C=CCC(=O)OC1", "composite z-score": -0.0903}, {"compound": "CO[C@@H]1C=CCC(=O)N[C@@H](C)C(=O)OC[C@@H](OC)[C@H](C)CCCC(=O)OC[C@H]1C", "composite z-score": -0.208}, {"compound": "Cc1ccc(S(=O)(=O)OC[C@H]2CN3[C@H](c4ccc(Br)cc4)[C@@H](C)CC[C@H]3C(=O)O2)cc1", "composite z-score": -0.147}, {"compound": "CC(C)=CCCC(C)=CCON=C1C[C@@H](O)[C@@H](O)[C@@H]2[C@@H]3C(=O)N(C4CCCCC4)C(=O)[C@@H]3CC[C@@H]12", "composite z-score": -0.13}, {"compound": "O=C1C=C[C@@H](O)[C@@H]2[C@@H]3C(=O)N(C[C@@H]4CCCO4)C(=O)[C@@H]3CC[C@@H]12", "composite z-score": -0.112}, {"compound": "CCOC(=O)[C@H](CC(C)C)NC(=O)CCC1CC(OC(=O)NCc2cccc3ccccc23)CC2(CCCC(COC(=O)NCCCN3CCCC3=O)O2)O1", "note": "(stereo partly drawn)", "composite z-score": -0.108}, {"compound": "Cc1ccc(S(=O)(=O)N[C@H]2COC(=O)CC=C[C@@H](C)COC(=O)CC=C[C@@H]2C)cc1", "composite z-score": -0.186}]}]}
